Results with a measured potency or affinity are listed apart. Records with an inconclusive call do not appear. Calls of active or inactive are those of the source.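 Rule for the calls, unless noted: active = signal-lowering compounds whose fitted half-maximal concentration is at or below twice the top tested dose in every run; inconclusive = runs disagree, flat 30 to 70% inhibition, or poor curve fit; inactive = the rest.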
experiment: IOSE-T80 viability loss, PAX8-independent line – cell-based, cherry-pick, selectivity assay for PAX8 inhibitor project, dose response (AID 687032;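 active = fitted half-maximal concentration for viability loss no higher than twice the top valid dose, in every repeat run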;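 note: cells exposed to compound for 96 h before reading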); conditions: CellTiterGlo ATP luminescence, 96 h; series mostly up to 35 µM

Compound	outcome
COc1cccc(-c2ccc3c(c2)[C@@H]2[C@@H](CCN2S(=O)(=O)c2ccccc2C)[C@H](CO)N3C)c1	inactive
COc1cc(/C=C/C(=O)N2CCC=CC2=O)cc(OC)c1OC	inactive
C[C@H](CO)N1C[C@H](C)[C@@H](CN(C)S(=O)(=O)c2ccc(Cl)cc2)OCCCC[C@H](C)Oc2ccc(NS(=O)(=O)c3ccc(F)cc3)cc2C1=O	inactive
COc1ccccc1NC(=O)N1CCCCN2[C@H](C1)[C@@H](c1ccc(-c3cccc(C#N)c3)cc1)[C@@H]2CO	inactive
C[C@H]1CN([C@@H](C)CO)S(=O)(=O)c2ccc(C#Cc3ccccc3F)cc2O[C@H]1CN(C)C(=O)c1ccc2c(c1)OCO2	inactive
O=C(C1CCC1)N1CCCCN2[C@H](CO)[C@H](c3ccc(-c4cccc(F)c4)cc3)[C@H]2C1	inactive
C[C@H]1CCCCO[C@@H](CN(C)Cc2ccncc2)[C@@H](C)CN([C@@H](C)CO)C(=O)c2cc(NC(=O)Nc3ccc(C(F)(F)F)cc3)ccc2O1	inactive
COc1ccc(NC(=O)Nc2ccc3c(c2)C(=O)N([C@@H](C)CO)C[C@@H](C)[C@@H](CN(C)Cc2ccc(C(F)(F)F)cc2)O3)cc1	inactive
O=S(=O)(c1ccccc1F)N1CC[C@@H]2[C@H](CO)Nc3ccc(C4=CCCCC4)cc3[C@@H]21	inactive
C[C@@H]1CCCCO[C@@H](CN(C)Cc2ccc(C(F)(F)F)cc2)[C@H](C)CN([C@@H](C)CO)C(=O)c2cc(NS(=O)(=O)c3ccc(Cl)cc3)ccc2O1	inactive
CCOc1ccc(C2=Nn3c(nnc3-c3ccccc3OC)SC2)cc1	inactive
Oc1ccc(C[C@H]2CNC(=S)N2CC2CCCN2C[C@H](Cc2ccc(O)cc2)N2C[C@H](Cc3ccccc3)N(CC3CCCCCC3)C2=S)cc1 (some centres not stated)	inactive
C[C@H]1CN([C@@H](C)CO)S(=O)(=O)c2ccc(C#Cc3ccncc3)cc2O[C@@H]1CN(C)C(=O)Nc1ccc2c(c1)OCO2	inactive
Cc1ccc(S(=O)(=O)Nc2ccc3c(c2)C(=O)N([C@H](C)CO)C[C@H](C)[C@@H](CN(C)S(=O)(=O)c2ccc(F)cc2)OCCCC[C@H](C)O3)cc1	inactive
Cc1ccc(S(=O)(=O)N(C)C[C@@H]2Oc3ccc(NC(=O)Nc4ccc(C(F)(F)F)cc4)cc3CC(=O)N([C@@H](C)CO)C[C@@H]2C)cc1	inactive
C[C@@H]1CCCCO[C@H](CN(C)Cc2ccncc2)[C@H](C)CN([C@H](C)CO)C(=O)c2cc(NC(=O)Nc3ccc(C(F)(F)F)cc3)ccc2O1	inactive
CS(=O)(=O)Nc1ccc2c(c1)[C@@H]1C[C@@H](CC(=O)NCc3ccc(-c4ccccc4)cc3)O[C@@H](CO)[C@@H]1O2	inactive
C[C@@H]1CN([C@@H](C)CO)C(=O)c2cc(N(C)C)ccc2O[C@@H](C)CCCCO[C@H]1CN(C)S(=O)(=O)c1ccc(F)cc1	inactive
COc1ccc(C#Cc2ccc([C@H]3[C@@H](CO)N4CCCCN(C(=O)Nc5ccccc5)C[C@H]34)cc2)cc1	inactive
COc1ccc2c3c([nH]c2c1)[C@@H](CO)N(C(=O)Nc1cccc(F)c1)CC31CCN(S(=O)(=O)c2cccc(C)c2)CC1	inactive
C[C@@H]1CCCCO[C@@H](CN(C)Cc2ccncc2)[C@H](C)CN([C@@H](C)CO)C(=O)c2cc(NC(=O)Nc3ccc(C(F)(F)F)cc3)ccc2O1	inactive
C[C@H]1CCCCO[C@H](CN(C)C(=O)Nc2ccc(C(F)(F)F)cc2)[C@@H](C)CN([C@@H](C)CO)C(=O)c2cc(NS(=O)(=O)c3cccs3)ccc2O1	inactive
C=C(C)c1cccc(C(C)(C)NC(=O)N2CCN(c3ccccc3OC)CC2)c1	inactive
C[C@@H]1CCCCO[C@H](CN(C)C(=O)c2ccccc2)[C@H](C)CN([C@@H](C)CO)C(=O)c2cc(NC(=O)Nc3ccc(C(F)(F)F)cc3)ccc2O1	inactive
C[C@H]1CCCCO[C@H](CN(C)Cc2ccc(C(F)(F)F)cc2)[C@@H](C)CN([C@@H](C)CO)C(=O)c2cc(NC(=O)Nc3ccc(F)cc3)ccc2O1	inactive
C[C@@H]1CN([C@H](C)CO)C(=O)c2cc(NC(=O)Cc3ccccc3)ccc2O[C@@H](C)CCCCO[C@H]1CN(C)Cc1ccc(C(F)(F)F)cc1	inactive

experiment: CMV-driven luciferase expression suppression in HEK293 – cell-based, luminescence, dry powder, counter-screen for Pax8 inhibitor project, dose response (AID 743020); conditions: HEK293 CMV-luciferase reporter, SteadyGlo luminescence, 24 h; series mostly up to 35 µM;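 note: HEK293 cells stably expressing the CMV luciferase reporter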

Compound	outcome
COc1cccc(-c2ccc3c(c2)[C@@H]2[C@@H](CCN2S(=O)(=O)c2ccccc2C)[C@H](CO)N3C)c1	inactive
COc1cc(/C=C/C(=O)N2CCC=CC2=O)cc(OC)c1OC	inactive
C[C@H](CO)N1C[C@H](C)[C@@H](CN(C)S(=O)(=O)c2ccc(Cl)cc2)OCCCC[C@H](C)Oc2ccc(NS(=O)(=O)c3ccc(F)cc3)cc2C1=O	inactive
COc1ccccc1NC(=O)N1CCCCN2[C@H](C1)[C@@H](c1ccc(-c3cccc(C#N)c3)cc1)[C@@H]2CO	inactive
C[C@H]1CN([C@@H](C)CO)S(=O)(=O)c2ccc(C#Cc3ccccc3F)cc2O[C@H]1CN(C)C(=O)c1ccc2c(c1)OCO2	inactive
O=C(C1CCC1)N1CCCCN2[C@H](CO)[C@H](c3ccc(-c4cccc(F)c4)cc3)[C@H]2C1	inactive
C[C@H]1CCCCO[C@@H](CN(C)Cc2ccncc2)[C@@H](C)CN([C@@H](C)CO)C(=O)c2cc(NC(=O)Nc3ccc(C(F)(F)F)cc3)ccc2O1	inactive
COc1ccc(NC(=O)Nc2ccc3c(c2)C(=O)N([C@@H](C)CO)C[C@@H](C)[C@@H](CN(C)Cc2ccc(C(F)(F)F)cc2)O3)cc1	inactive
O=S(=O)(c1ccccc1F)N1CC[C@@H]2[C@H](CO)Nc3ccc(C4=CCCCC4)cc3[C@@H]21	inactive
C[C@@H]1CCCCO[C@@H](CN(C)Cc2ccc(C(F)(F)F)cc2)[C@H](C)CN([C@@H](C)CO)C(=O)c2cc(NS(=O)(=O)c3ccc(Cl)cc3)ccc2O1	inactive
CCOc1ccc(C2=Nn3c(nnc3-c3ccccc3OC)SC2)cc1	inactive
Oc1ccc(C[C@H]2CNC(=S)N2CC2CCCN2C[C@H](Cc2ccc(O)cc2)N2C[C@H](Cc3ccccc3)N(CC3CCCCCC3)C2=S)cc1 (some centres not stated)	inactive
C[C@H]1CN([C@@H](C)CO)S(=O)(=O)c2ccc(C#Cc3ccncc3)cc2O[C@@H]1CN(C)C(=O)Nc1ccc2c(c1)OCO2	inactive
Cc1ccc(S(=O)(=O)Nc2ccc3c(c2)C(=O)N([C@H](C)CO)C[C@H](C)[C@@H](CN(C)S(=O)(=O)c2ccc(F)cc2)OCCCC[C@H](C)O3)cc1	inactive
Cc1ccc(S(=O)(=O)N(C)C[C@@H]2Oc3ccc(NC(=O)Nc4ccc(C(F)(F)F)cc4)cc3CC(=O)N([C@@H](C)CO)C[C@@H]2C)cc1	inactive
C[C@@H]1CCCCO[C@H](CN(C)Cc2ccncc2)[C@H](C)CN([C@H](C)CO)C(=O)c2cc(NC(=O)Nc3ccc(C(F)(F)F)cc3)ccc2O1	inactive
CS(=O)(=O)Nc1ccc2c(c1)[C@@H]1C[C@@H](CC(=O)NCc3ccc(-c4ccccc4)cc3)O[C@@H](CO)[C@@H]1O2	inactive
C[C@@H]1CN([C@@H](C)CO)C(=O)c2cc(N(C)C)ccc2O[C@@H](C)CCCCO[C@H]1CN(C)S(=O)(=O)c1ccc(F)cc1	inactive
COc1ccc(C#Cc2ccc([C@H]3[C@@H](CO)N4CCCCN(C(=O)Nc5ccccc5)C[C@H]34)cc2)cc1	inactive
COc1ccc2c3c([nH]c2c1)[C@@H](CO)N(C(=O)Nc1cccc(F)c1)CC31CCN(S(=O)(=O)c2cccc(C)c2)CC1	inactive
C[C@@H]1CCCCO[C@@H](CN(C)Cc2ccncc2)[C@H](C)CN([C@@H](C)CO)C(=O)c2cc(NC(=O)Nc3ccc(C(F)(F)F)cc3)ccc2O1	inactive
C[C@H]1CCCCO[C@H](CN(C)C(=O)Nc2ccc(C(F)(F)F)cc2)[C@@H](C)CN([C@@H](C)CO)C(=O)c2cc(NS(=O)(=O)c3cccs3)ccc2O1	inactive
C=C(C)c1cccc(C(C)(C)NC(=O)N2CCN(c3ccccc3OC)CC2)c1	inactive
C[C@@H]1CCCCO[C@H](CN(C)C(=O)c2ccccc2)[C@H](C)CN([C@@H](C)CO)C(=O)c2cc(NC(=O)Nc3ccc(C(F)(F)F)cc3)ccc2O1	inactive
C[C@H]1CCCCO[C@H](CN(C)Cc2ccc(C(F)(F)F)cc2)[C@@H](C)CN([C@@H](C)CO)C(=O)c2cc(NC(=O)Nc3ccc(F)cc3)ccc2O1	inactive
C[C@@H]1CN([C@H](C)CO)C(=O)c2cc(NC(=O)Cc3ccccc3)ccc2O[C@@H](C)CCCCO[C@H]1CN(C)Cc1ccc(C(F)(F)F)cc1	inactive

From PubChem BioAssay
